# High-throughput results: PubChem, National Center for Advancing Translational Sciences (NCATS)
# HBB splicing: hemoglobin beta splicing modulation; Potency, µM (highest dose often 46.1 µM), usual class: activators; HBB splicing reporter cell assay, activation; EGFP reporter with mutant IVS2-654 intron; response scale: normalised to 500 nM splice-correcting PNA; 65,000 compounds, 0.06% hits
#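 HeLa cells stably expressing EGFP interrupted by mutant beta-globin intron 2 (IVS2-654), 500/well in 2% FCS. Treated with compound for 2 days at 37C. Splicing correction scored as total well GFP intensity (488 nm excitation, 500-520 nm emission); 500 nM antisense PNA served as control.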
# GFP derepression: epigenetic modulators derepressing GFP locus in mouse cells; mouse C127i GFP locus derepression, cytometry, 30 h; Potency, µM (titrated, usually from 46.1 µM); 68,000 compounds, 0.09% hits
#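 Read-out is the number of GFP-positive cells, scored as fluorescent objects 20 to 120 um wide, reflecting derepression of a silenced CMV-GFP reporter in murine C127i cells after 30 h compound exposure at 37 C.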
# CRE Fsk mod: CRE-bla signaling modulation under forskolin stimulation | CHO CRE-bla reporter (cAMP response element driving beta-lactamase), forskolin EC10, beta-lactamase ratio | AID 662 | 71,000 compounds, 2.5% hits | Potency, µM (series often up to 38.2 µM), usual class: activators; active means well fitted activation curve with a large enough effect in the signal ratio, with a control signal flat, not every such curve was filed as active; inconclusive means small, poorly fitted or top-dose-only effect, or effect the other way, or a change in a side signal; the % refers to the signal ratio
#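 Forskolin analogue NKH 477 at EC10 stimulated CRE-driven beta-lactamase in CHO cells alongside compound dilution series. Beta-lactamase was measured with CCF4, excitation 405 nm, emission ratio 460/530 nm.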
# IkB signaling: inhibitors of IkB signaling in ABC-DLBCL cells | ABC-DLBCL IkBa-CBG/CBR dual luciferase ratio, 4 h; response scale: scaled: untreated 0%, proteasome inhibitor 100% | Potency, µM (titrated, usually from 57.1 µM) | 110,000 compounds, 0.04% hits; active means well fitted curve in the direction sought with a large enough effect in the signal ratio, not every such curve was filed as active; inconclusive means small, poorly fitted or top-dose-only effect, or a change in a side signal; the % refers to the signal ratio;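 further: the direction sought is a rising ratio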
#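 Curves were fitted separately to fusion (green), unfused (red) and ratio luminescence, then classed by r2, magnitude and activity. Cells: OCI-Ly3, 4 h compound plus doxycycline at 37C; 10 uM MG-132 defined full response.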
# Peg3 imprint: induces erasure of genomic imprints in mouse ES cells. mouse ES Peg3-LacZ reporter, beta-gal luminescence, 40 h. Potency, µM (top dose mostly 60.7 µM), actives largely listed as activators. AID 1948. 110,000 compounds, 0.02% hits
#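 Imprint erasure is scored as LacZ activity from the silenced maternal Peg3 allele in feeder-free female ES cells cultured 40 h with LIF. Luminescence is normalized to in-plate negative controls and fitted to the Hill equation.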
# Numbers stand for hits; i = inactive; ? = inconclusive; nt = not tested or not shown; [ ] = dose if it differs, or a comment. This excerpt belongs to a sample that is enriched for hits. Unless noted, the call rests on the fitted dose curve; in most records, active means well fitted curve in the direction sought with a large enough effect; inconclusive means small, poorly fitted or top-dose-only effect, or another doubt; inactive means no such curve, though single readings can be large; an effect the other way counts as inactive or inconclusive.
SMILES,HBB splicing,GFP derepression,CRE Fsk mod,IkB signaling,Peg3 imprint
CCc1cnc2c(c1SCCC(C)C)c(=O)n(C)c(=O)n2C,nt,nt,nt,?,i[10.9 µM]
COC(=O)c1cnn2c(C)c(Cc3cccc(F)c3)c(C)nc12,i,i,13µM,i,i
Cc1cccc(-n2ncc(C(=O)NCc3ccco3)c2C2CCN(C(=O)OC(C)(C)C)CC2)c1,nt,nt,nt,?,i[10.9 µM]
CCNc1ncc2nc(-c3cccc(C#N)c3)c(=O)n(CCC#N)c2n1,i,i[9.22 µM],2.5µM,i[11.4 µM],i
CSc1nnc2c3cc(C)ccc3n(Cc3ccccc3)c2n1,i,i,2µM,i,i
Nc1c(C(=O)NCc2ccc3c(c2)OCO3)c2nc3ccccc3nc2n1CCCN1CCOCC1,i[0.369 µM],i,13µM,?,i
Cc1nc(-n2nnc3ccccc32)c2c3c(sc2n1)CCCC3,i,i,?,?,i
C=CCN1C(=O)/C(=C2/Sc3ccccc3N2C)SC1=Nc1c(C)n[nH]c1C,nt,i,1.58µM,i,i
COc1ncc2ncc(=O)n(Cc3cccs3)c2n1,i,i[9.22 µM],i,i[11.4 µM],nt
Cc1cccc(OC(=O)CSc2nnc(-c3ccc4c(c3)OCO4)o2)c1C,nt,nt,nt,i,i[10.9 µM]
CCCCn1c(NC(=O)c2ccc(F)cc2)c(C#N)c2nc3ccccc3nc21,i,i,?,?,i
Cc1c(C(=O)NC(C)c2ccccc2)sc2ncnc(N(C)C3CCCCC3)c12 (centres undefined),nt,nt,nt,?,i[10.9 µM]
CC(=O)Nc1ccc(NC(=O)C2CCN(S(=O)(=O)c3ccc4c(c3)CCCC(=O)N4)CC2)cc1,nt,nt,nt,i,i[10.9 µM]
COc1ccc(C(=O)Oc2c(CN3CCOCC3)cc(Cl)c3cccnc23)cc1,i,7.9µM,i,i,i
CCCCn1c(CN2CCN(c3cccc(Cl)c3)CC2)nc2c1c(=O)[nH]c(=O)n2C,i,i,10µM,i,i
CCn1cc(C(=O)NCc2ccc(C)o2)c2cc(OC)c(OC)cc2c1=O,i,i,2.51µM,i,i
CCc1ccc(NC(=O)CC2C(=O)N(c3cccc(C)c3)C(=O)N2Cc2cccc(OC)c2)cc1 (centres undefined),nt,nt,nt,i,i[10.9 µM]
O=c1oc2c(CN3CCOCC3)c(O)c(Cl)cc2c2c1CCCC2,i[0.369 µM],i,i,i,i
O=c1c(-c2ccc(F)cc2)nc2cnc(N3CCOCC3)nc2n1Cc1cccs1,i,i[9.22 µM],?,i[11.4 µM],i
Cc1nc2sc(C(=O)N(C)c3ccccc3)c(NC(=O)c3ccccc3Cl)c2c(C)c1C,nt,nt,nt,?,i[10.9 µM]
COc1ccc2[nH]c(O)c(NC(C)=O)c2c1,i,i,0.4µM,i,i
Cc1ccc(-c2nc3cccnc3s2)cc1NC(=O)Cc1ccccc1,nt,nt,nt,?,i[10.9 µM]
CCOC(=O)c1c(C)[nH]c(C(C)=O)c1C,i,i,?,i,i
COC(=O)c1ccc2c(c1)N(CC(=O)Nc1cccc(C(F)(F)F)c1)C(=O)c1ccccc1S2,nt,nt,nt,i,i[10.9 µM]
Cn1c2ccccc2c2ncn(Cc3ccco3)c(=O)c21,i[1.84 µM],i,10µM,i,i
SMILES,HBB splicing,GFP derepression,CRE Fsk mod,IkB signaling,Peg3 imprint
COCCCNC(=O)CSc1nc2nc(C)c(Cc3ccccc3Cl)c(C)n2n1,nt,nt,nt,i,i[10.9 µM]
CCN(CC)S(=O)(=O)c1ccc2c(c1)nc(SCc1nc3ccsc3c(=O)[nH]1)n2CC,i,i,5µM,?,i
COc1ccc(CCn2c(=N)c(C(=O)N3CCN(C)CC3)cc3c(=O)n4ccccc4nc32)cc1,i[0.369 µM],i,13µM,i,i
CCn1c(C)nc2cc(S(=O)(=O)N3CCCCC3)ccc21,i,i,i,i,i
CCn1c(C(=O)Nc2cc(C)cc(C)c2)cc2sc(Cl)cc21,nt,nt,nt,?,i[10.9 µM]
CCn1ncc(Br)c1C(=O)Nc1sc2c(c1C(N)=O)CCC2,i,i,2.5µM,i,i
c1ccc(-c2nnc(SCc3cn4ccsc4n3)o2)cc1,i,i,10µM,i,i
COc1cc2nc(N3CC=[N+](C(=O)c4ccco4)CC3)nc(N)c2cc1OC,i,i,i,i,nt
COc1cccc(Cn2c(N)c(C#N)c3nc4ccccc4nc32)c1OC,i,i,5µM,i,i
